Source: PubChem BioAssay (NCATS)
Inconclusive results are not listed. Active and inactive are the calls of the source. Unless noted, calls come from the whole dose curve; as a rule, active = well fitted curve in the direction sought with a large enough effect; inconclusive = small, poorly fitted or top-dose-only effect, or another doubt; inactive = no such curve, though single readings can be large; an effect the other way counts as inactive or inconclusive.

What was measured:
[1] = target: Ubiquitin carboxyl-terminal hydrolase 2 (Homo sapiens) (UniProt O75604); assay: qHTS Validation Assay for Inhibitors of Ubiquitin-specific Protease USP2a Using CHOP2 as the Reporter (AID 463106)
Summary of the method: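 Inhibition is expressed relative to NEM as the full-inhibition control, with concentration-response curves classed by fit quality, magnitude and activity. Enzyme (USP2 core, 10nM) meets 25nM Ub-CHOP2 after compound preincubation; readings are taken at 60min.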

[2] = target: DNA polymerase III PolC-type (Bacillus subtilis (strain 168)) (UniProt P13267); assay: qHTS Validation Assay for the Inhibitors of DNA Replication in Gram-Positive Bacteria (AID 485295);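 note: reconstituted holoenzyme with PolC plus beta clamp SSB and primase; PicoGreen fluorescence of double-stranded DNA made on primed circular M13 template; series mostly up to about 57 µM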
Summary of the method: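 Primed replication of single-stranded M13Gori by a four-protein B. subtilis holoenzyme is measured at room temperature. Double-stranded product is quantified by PicoGreen fluorescence after an EDTA stop; inhibition is scaled between DMSO and EDTA controls.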

[3] = target: Tumor susceptibility gene 101 protein (Homo sapiens) (UniProt Q99816); assay: qHTS Validation Assay for Iinhibitors of HIV-1 Budding by Blocking the Interaction of PTAP/TSG101 (AID 485342; calls by dose curve)
Summary of the method: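 Fluorescence anisotropy measured PTAP-Tsg101 interaction. Final concentrations were 10 uM protein domain and 50 nM labeled peptide, equilibrated 20 min at room temperature.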

[4] = target: Thioredoxin reductase 1, cytoplasmic (Rattus norvegicus) (UniProt O89049); assay: qHTS Assay for Inhibitors of Mammalian Selenoprotein Thioredoxin Reductase 1 (TrxR1) (AID 488773); settings: Potency: inhibition; note: nearly all actives have a fitted effect of over 40% in size; note: potency is the fitted concentration of half-maximal effect
Summary of the method: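 Inhibition is scored from the loss of NADPH fluorescence between first and last reads of an 8-min kinetic run. Selenite (400 uM) was the substrate, added after 15 min compound preincubation at room temperature.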

[5] = qHTS Validation Assay to Find Inhibitors of Chronic Active B-Cell Receptor Signaling (AID 485345; active = well fitted curve in the direction sought with a large enough effect in the main read-out, with a control signal flat, not every such curve was filed as active)
Summary of the method: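 TMD8 ABC-DLBCL cells with dox-inducible green luciferase–IκBα fusion and red native luciferase; compounds 46 uM–3 nM, 4 h at 37C with doxycycline in 0.5% FBS IMDM. Green/red ratio normalized to basal and 10 uM MG-132.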

[6] = target: Beta-2 adrenergic receptor (Homo sapiens) (UniProt P07550); assay: qHTS validation assay of beta-arrestin-biased ligands of beta2-adrenergic receptor (AID 485366)
Summary of the method: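 Agonism was measured as beta-arrestin recruitment to recombinant beta2-AR, releasing tTA to drive luciferase. Cells were exposed for 18 hr at 37 degrees C to a series up to 46 microM. %Activity from corrected luminescence gave concentration-response curves.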

[7] = target: Thioredoxin reductase 1, cytoplasmic (Rattus norvegicus) (UniProt O89049); assay: qHTS Assay for Substrates of Mammalian Selenoprotein Thioredoxin Reductase 1 (TrxR1) (AID 488772);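 note: series mostly up to about 57 µM; a drop in NADPH fluorescence below the no-compound background marks a TrxR1 substrate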
Summary of the method: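 In this dual-purpose format, potential substrates are identified from the first fluorescence read after selenite addition, not from the 8-minute delta. Rat enzyme is preincubated with NADPH and then with compound at ~22 deg C.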

[8] = target: ATP-dependent 6-phosphofructokinase (Trypanosoma brucei brucei) (UniProt O15648); assay: qHTS Validation Assay to Find Inhibitors of T. brucei phosphofructokinase (AID 485368)
Summary of the method: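 ADP-Glo luminescence, two-step: residual ATP depleted, then ADP converted to ATP for luciferase. Enzyme 1.25 nM, F6P 0.5 mM, ATP 0.1 mM, pH 8.0 TEA buffer, 45 min RT. Curves fitted and classed by quality and efficacy.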

[9] = Quantitative high throughput screen for delayed death inhibitors of the malarial parasite plastid, 96 hour incubation (AID 488745); note: nearly all actives have a fitted effect of over 70% in size; note: potency is the fitted concentration of half-maximal effect
Summary of the method: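 Readout is firefly luciferase luminescence from an integrated reporter in P. falciparum; lower signal marks inhibited growth. Cultures at 2% hematocrit and 0.1% parasitemia were treated with compound across two generations (96 h, 37 C, 5% CO2).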

[10] = Quantitative high throughput screen for delayed death inhibitors of the malarial parasite plastid, 48 hour incubation (AID 488752); note: nearly all actives have a fitted effect of over 65% in size
Summary of the method: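 First, compound was pinned into RPMI 1640 medium containing 0.5% Albumax. Next, reporter-parasite-infected erythrocytes were added to 2% hematocrit and 0.1% parasitemia. After 48 h at 37 C under 5% CO2, luciferase detection reagent was added and luminescence read.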

Measured: Potency

DNA polymerase III PolC-type (Bacillus subtilis (strain 168)), sequence (P13267 whole entry, looked up): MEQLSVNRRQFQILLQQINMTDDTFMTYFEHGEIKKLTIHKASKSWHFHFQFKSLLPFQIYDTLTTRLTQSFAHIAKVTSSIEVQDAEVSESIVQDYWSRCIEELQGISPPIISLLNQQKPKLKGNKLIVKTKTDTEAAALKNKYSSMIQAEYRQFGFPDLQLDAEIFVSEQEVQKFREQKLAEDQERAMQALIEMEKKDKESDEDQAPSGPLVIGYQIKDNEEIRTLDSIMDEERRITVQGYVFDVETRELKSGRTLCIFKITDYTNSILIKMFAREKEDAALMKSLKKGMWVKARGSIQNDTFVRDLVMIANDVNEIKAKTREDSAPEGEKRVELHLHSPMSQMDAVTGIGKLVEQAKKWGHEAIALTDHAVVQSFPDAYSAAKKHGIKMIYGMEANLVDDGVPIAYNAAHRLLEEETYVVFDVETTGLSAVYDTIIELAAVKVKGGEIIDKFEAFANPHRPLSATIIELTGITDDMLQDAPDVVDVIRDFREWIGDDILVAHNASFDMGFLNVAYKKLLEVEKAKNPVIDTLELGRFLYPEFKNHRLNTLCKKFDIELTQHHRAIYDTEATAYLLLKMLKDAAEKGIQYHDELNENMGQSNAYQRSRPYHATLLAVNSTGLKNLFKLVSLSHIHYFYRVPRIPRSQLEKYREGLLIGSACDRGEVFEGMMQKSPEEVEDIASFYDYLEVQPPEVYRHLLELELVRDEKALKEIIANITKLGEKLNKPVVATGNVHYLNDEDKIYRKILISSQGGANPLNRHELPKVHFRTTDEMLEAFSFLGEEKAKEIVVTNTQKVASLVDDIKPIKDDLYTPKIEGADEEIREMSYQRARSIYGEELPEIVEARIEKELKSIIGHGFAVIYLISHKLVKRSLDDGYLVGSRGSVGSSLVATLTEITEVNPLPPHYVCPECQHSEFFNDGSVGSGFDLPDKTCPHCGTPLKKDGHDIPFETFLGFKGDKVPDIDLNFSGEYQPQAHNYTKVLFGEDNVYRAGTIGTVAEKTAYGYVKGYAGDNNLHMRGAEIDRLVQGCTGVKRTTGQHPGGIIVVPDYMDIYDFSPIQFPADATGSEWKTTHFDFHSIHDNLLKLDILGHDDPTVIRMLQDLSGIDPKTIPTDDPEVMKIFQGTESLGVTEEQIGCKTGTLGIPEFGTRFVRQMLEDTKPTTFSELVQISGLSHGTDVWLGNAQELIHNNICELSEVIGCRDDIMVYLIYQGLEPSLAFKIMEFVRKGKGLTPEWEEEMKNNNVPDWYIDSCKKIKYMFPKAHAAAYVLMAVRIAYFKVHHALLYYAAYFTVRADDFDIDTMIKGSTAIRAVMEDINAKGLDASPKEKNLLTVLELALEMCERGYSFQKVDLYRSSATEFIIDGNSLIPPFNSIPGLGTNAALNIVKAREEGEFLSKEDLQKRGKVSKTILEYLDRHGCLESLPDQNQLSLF
ATP-dependent 6-phosphofructokinase (Trypanosoma brucei brucei), sequence (O15648 whole entry, looked up): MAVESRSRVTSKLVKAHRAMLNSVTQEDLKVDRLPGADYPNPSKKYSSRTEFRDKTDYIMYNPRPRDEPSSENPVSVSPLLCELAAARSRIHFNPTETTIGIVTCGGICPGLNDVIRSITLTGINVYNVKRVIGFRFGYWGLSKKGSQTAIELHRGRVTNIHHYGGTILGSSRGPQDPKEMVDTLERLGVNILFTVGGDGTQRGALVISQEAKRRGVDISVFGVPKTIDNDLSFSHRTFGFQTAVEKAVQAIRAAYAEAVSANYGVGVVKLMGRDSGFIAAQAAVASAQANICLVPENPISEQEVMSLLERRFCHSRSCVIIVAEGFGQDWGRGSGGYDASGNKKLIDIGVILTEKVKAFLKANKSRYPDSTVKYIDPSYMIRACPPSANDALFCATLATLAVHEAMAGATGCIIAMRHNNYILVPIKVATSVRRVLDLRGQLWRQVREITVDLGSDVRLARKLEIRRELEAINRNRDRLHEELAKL
Thioredoxin reductase 1, cytoplasmic (Rattus norvegicus), sequence (O89049 whole entry, looked up): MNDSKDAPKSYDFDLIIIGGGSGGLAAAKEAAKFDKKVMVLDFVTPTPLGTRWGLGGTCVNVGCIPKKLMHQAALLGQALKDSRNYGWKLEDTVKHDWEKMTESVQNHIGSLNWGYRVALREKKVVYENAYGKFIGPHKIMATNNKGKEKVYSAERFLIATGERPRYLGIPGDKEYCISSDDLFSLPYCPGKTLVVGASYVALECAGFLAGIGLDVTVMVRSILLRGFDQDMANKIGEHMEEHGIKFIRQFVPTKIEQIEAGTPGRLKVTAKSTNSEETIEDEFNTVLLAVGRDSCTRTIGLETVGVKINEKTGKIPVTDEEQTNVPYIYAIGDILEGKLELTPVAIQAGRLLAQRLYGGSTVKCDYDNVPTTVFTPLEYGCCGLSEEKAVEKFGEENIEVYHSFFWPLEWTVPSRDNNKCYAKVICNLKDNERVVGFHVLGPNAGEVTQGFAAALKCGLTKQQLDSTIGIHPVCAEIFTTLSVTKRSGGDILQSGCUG
Ubiquitin carboxyl-terminal hydrolase 2 (Homo sapiens), sequence (O75604 whole entry, looked up): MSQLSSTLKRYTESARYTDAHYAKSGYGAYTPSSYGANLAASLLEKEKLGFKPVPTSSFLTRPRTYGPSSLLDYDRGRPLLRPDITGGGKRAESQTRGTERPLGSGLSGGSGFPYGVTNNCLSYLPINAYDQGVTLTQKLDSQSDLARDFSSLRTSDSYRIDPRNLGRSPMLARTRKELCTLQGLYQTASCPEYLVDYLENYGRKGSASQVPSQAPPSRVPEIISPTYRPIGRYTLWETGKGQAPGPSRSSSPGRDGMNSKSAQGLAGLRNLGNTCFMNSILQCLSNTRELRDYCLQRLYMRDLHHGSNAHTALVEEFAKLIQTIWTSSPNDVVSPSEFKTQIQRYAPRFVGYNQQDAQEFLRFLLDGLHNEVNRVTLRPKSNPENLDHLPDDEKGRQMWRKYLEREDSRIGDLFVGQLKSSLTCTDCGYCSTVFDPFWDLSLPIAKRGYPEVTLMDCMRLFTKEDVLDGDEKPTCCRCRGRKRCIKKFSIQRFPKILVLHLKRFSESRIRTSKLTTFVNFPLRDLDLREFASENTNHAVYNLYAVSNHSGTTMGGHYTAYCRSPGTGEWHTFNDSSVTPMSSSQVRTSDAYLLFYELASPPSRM
Beta-2 adrenergic receptor (Homo sapiens), sequence (P07550 whole entry, looked up): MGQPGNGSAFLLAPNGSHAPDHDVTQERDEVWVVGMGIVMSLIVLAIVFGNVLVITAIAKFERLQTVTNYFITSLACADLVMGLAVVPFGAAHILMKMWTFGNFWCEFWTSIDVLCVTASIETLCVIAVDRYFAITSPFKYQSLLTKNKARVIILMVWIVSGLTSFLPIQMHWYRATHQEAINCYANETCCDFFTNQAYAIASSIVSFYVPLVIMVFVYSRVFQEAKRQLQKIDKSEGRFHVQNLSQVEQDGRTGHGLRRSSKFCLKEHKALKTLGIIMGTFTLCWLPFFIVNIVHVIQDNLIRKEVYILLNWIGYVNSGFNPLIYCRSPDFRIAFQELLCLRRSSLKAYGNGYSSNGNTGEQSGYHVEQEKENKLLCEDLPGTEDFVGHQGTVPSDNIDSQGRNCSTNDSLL
Tumor susceptibility gene 101 protein (Homo sapiens), sequence (Q99816 whole entry, looked up, the tested form may be a part): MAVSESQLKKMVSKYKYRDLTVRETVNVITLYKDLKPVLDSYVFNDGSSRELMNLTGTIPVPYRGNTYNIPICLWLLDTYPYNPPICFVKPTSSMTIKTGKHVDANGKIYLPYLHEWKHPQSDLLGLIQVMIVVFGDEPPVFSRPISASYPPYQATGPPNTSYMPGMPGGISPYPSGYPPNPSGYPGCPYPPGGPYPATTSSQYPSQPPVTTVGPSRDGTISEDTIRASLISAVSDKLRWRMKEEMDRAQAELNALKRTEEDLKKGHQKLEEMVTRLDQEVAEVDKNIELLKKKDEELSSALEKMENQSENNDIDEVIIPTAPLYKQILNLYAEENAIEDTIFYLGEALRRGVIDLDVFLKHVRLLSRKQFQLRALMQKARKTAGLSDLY

OC[C@H]1O[C@@H](n2cnc3c(Nc4ccccc4)ncnc32)[C@H](O)[C@@H]1O
inactive: [1] | [2] | [3] | [4]

C[N+]1(C)C2CC(OC(=O)[C@H](CO)c3ccccc3)CC1C1OC12 (some centres not stated)
inactive: [1] | [2] | [5] | [6] | [7] | [4]

CCCCCCCC/C=C\CCCCCCCC(=O)NCCO
active: [9] 2.94 µM
inactive: [1] | [2] | [5] | [8] | [7]

Cn1ncc(S(=O)(=O)Cc2ccccc2)c(Br)c1=O
active: [4] 0.947 µM
inactive: [1] | [2] | [6] | [7]

CCN(CC)c1ncnc2c1ncn2[C@@H]1O[C@H](COP(=O)(O)OP(=O)(O)C(Br)(Br)P(=O)(O)O)[C@@H](O)[C@H]1O
inactive: [1] | [2] | [5] | [8] | [4]

C[N+]1(C)CCC(OC(=O)C(c2ccccc2)c2ccccc2)CC1
not listed: [3] | [9] | [10]
inactive: all other assays above

CC1OC1P(=O)(O)O (configuration not stated)
inactive: [1] | [2] | [5] | [6] | [4]

CC(C)NC[C@@H](O)c1ccc(O)c(O)c1
inactive: [1] | [3] | [5] | [7]

COC(=O)c1c(C)[nH]c(C)c1C(=O)c1ccccc1Cc1ccccc1
inactive: [1] | [2] | [6] | [4]
active: [9] 11.7 µM

COc1cc2nc(N3CCN(C(=O)OCc4ccccc4)C(C(=O)NC(C)(C)C)C3)nc(N)c2cc1OC (configuration not stated)
inactive: [1] | [2] | [7] | [4]

COc1cc2c(CCNC(C)=O)c[nH]c2cc1Cl
not listed: [2] | [8]
inactive: all other assays above

COc1ccccc1N1CCN(CCCCNS(=O)(=O)c2cccc3c(N(C)C)cccc23)CC1
not listed: [3] | [5] | [8]
inactive: all other assays above

O=C(O)CCCC[C@@H]1CCSS1
inactive: [1] | [2] | [5] | [6] | [9] | [4]

COC1=C(OC)C(=O)c2ccccc2C1=O
not listed: [2] | [8]
inactive: all other assays above

O=C(c1cc(O)c(O)c([N+](=O)[O-])c1)c1ccccc1F
not listed: [2] | [6] | [8]
inactive: all other assays above

CC(C)NC[C@H](O)COc1cccc2[nH]ccc12
not listed: [2] | [8]
inactive: all other assays above

CCOC(=O)N1CCN(/[N+]([O-])=N/Oc2ccc([N+](=O)[O-])cc2[N+](=O)[O-])CC1
inactive: [1] | [2] | [3] | [7]
active: [4] 6.7 µM

CN(C)CCC(c1ccc(Cl)cc1)c1ccccn1 (configuration not stated)
not listed: [2] | [6] | [8]
inactive: all other assays above
